In the library only some 3.8% were active in any assay of this set; here they are far more common.
PAFAH2 FP inh – PAFAH2 (human) inhibition; Q99487; 340,000 compounds, 0.99% hits; recombinant PAFAH2, FP-rhodamine activity probe, fluorescence polarization; AID 492956; inhibition, % at 3.39 µM;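 active means inhibition above the mean over all tested compounds plus 3 SD, cut at about 30% in these data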;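 further: inhibitors block probe labeling of enzyme so polarization drops; 0% = enzyme with DMSO and 100% = wells lacking PAFAH2 protein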
PAFAH1B2 FP inh – inhibitors of human PAFAH1B2; recombinant PAFAH1B2, FP-rhodamine activity probe, fluorescence polarization; 340,000 compounds, 1.2% hits; P68402; inhibition, % at 3.39 µM;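 active means inhibition above the mean of all tested compounds plus 3 SD, cut at about 24% in these data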;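 further: 0% = enzyme with DMSO and 100% = wells lacking PAFAH1B2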
Target sequence (P68402 whole entry, looked up): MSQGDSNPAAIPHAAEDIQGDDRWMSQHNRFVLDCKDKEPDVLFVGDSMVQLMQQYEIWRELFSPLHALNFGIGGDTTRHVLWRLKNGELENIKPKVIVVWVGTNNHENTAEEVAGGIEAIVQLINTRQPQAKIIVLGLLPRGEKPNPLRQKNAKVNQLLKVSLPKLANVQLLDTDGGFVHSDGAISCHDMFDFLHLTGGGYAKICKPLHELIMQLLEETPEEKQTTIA
DSG3 Ab inh – blocks pemphigus antibody binding to human desmoglein-3; 310,000 compounds, 0.48% hits; AID 588358; binding (percent of control), % at 10 µM; DSG3-coupled beads, scFv-anti-DSG3-GFP binding, flow cytometry; stronger effect = lower value;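 active means binding more than 3 SD below its plate's average and above zero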
PAFAH1B3 FP inh – inhibitors of human PAFAH1B3 | Q15102 | recombinant PAFAH1B3, FP-rhodamine probe, fluorescence polarization | inhibition, % at 3.39 µM | 340,000 compounds, 0.28% hits | AID 492972;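 active means inhibition above the screen-wide average of all tested compounds plus 3 SD, cut at about 25% in these data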;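 further: 0% = enzyme with DMSO only and 100% = wells lacking PAFAH1B3 protein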
pPAFAH inh – inhibitors of human plasma PAF acetylhydrolase (pPAFAH) | recombinant pPAFAH, FP-rhodamine probe fluorescence polarization | inhibition, % at 3.39 µM | 330,000 compounds, 1.5% hits | AID 463082;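 active means inhibition above the mean inhibition across the screen plus 3 SD, cut at about 25% in these data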;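 further: inhibitors block binding of the rhodamine activity-based probe so polarization drops; 0% = enzyme with DMSO and 100% = wells lacking pPAFAH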
Target sequence (Q13093 whole entry, looked up): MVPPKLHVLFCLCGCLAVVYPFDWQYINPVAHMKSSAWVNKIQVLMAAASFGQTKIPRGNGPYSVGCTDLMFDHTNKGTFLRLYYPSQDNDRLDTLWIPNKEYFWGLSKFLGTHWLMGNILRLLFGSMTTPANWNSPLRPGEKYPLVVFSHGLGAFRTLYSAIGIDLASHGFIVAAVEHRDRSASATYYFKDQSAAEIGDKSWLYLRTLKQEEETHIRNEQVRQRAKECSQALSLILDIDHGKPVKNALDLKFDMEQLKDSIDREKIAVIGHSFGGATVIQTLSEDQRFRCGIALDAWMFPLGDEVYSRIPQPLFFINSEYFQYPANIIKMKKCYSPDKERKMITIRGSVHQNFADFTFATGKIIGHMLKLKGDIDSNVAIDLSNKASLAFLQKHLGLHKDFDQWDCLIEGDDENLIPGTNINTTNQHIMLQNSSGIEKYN
M18AAP inhibitor – PfM18AAP enzyme inhibition. recombinant PfM18AAP, H-Glu-NHMec fluorogenic cleavage. inhibition, % at 7.35 µM. 290,000 compounds, 1.2% hits. AID 1822;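 active means inhibition above the campaign mean inhibition over all tested compounds plus 3 SD, cut at about 28% in these data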;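 further: 0% = plate median of test compound wells and 100% = 2 mM ZnCl2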
Starred values were filed as active, the others as inactive; ? = inconclusive; . = not tested or not shown.

SMILES | PAFAH2 FP inh | PAFAH1B2 FP inh | DSG3 Ab inh | PAFAH1B3 FP inh | pPAFAH inh | M18AAP inhibitor
O=C(N/N=C/c1ccc([N+](=O)[O-])o1)c1sc2ccccc2c1Cl | 6.3 | 13.5 | 81.8* | 11.6 | 30.5* | 11.5
O=S(=O)(NCc1ccccc1)c1ccc(S(=O)(=O)N(Cc2cccs2)CC2CCCO2)cc1 (centres undefined) | 1.6 | -1.8 | 89.5* | 3.2 | -1.9 | 1.9
Cc1ccc(Nc2c(-c3ccccn3)nc3ccc(C)cn23)cc1 | -3.3 | 7.9 | 105.7 | 5.4 | 28.1* | 1.3
O=C1c2ccc(-c3ccc(Cl)c(C(F)(F)F)c3)cc2S(=O)(=O)c2cccc(C(=O)N3CCN(c4ncc(Br)cn4)CC3)c21 | 1.2 | 10.0 | 90.9 | 2.3 | 9.2 | .
CC(=O)c1ccccc1C(=O)N1CCCC(N2CCN(Cc3ccc4c(c3)OCO4)CC2)C1 (centres undefined) | 3.1 | 1.0 | 104.6 | -0.6 | 0.5 | 3.1
CC(C)OC(=O)NC(c1ccccc1)C(Cl)(Cl)Cl (centres undefined) | 12.7 | 24.4* | 106.0 | 1.6 | 3.4 | 4.2
NS(=O)(=O)c1ccc(N=Nc2c(O)ccc3ccccc23)cc1 | 6.7 | 0.6 | 71.1* | 8.5 | 4.2 | -2.7
O=C(O)c1cc(S(=O)(=O)N(Cc2ccccc2)c2ccc(Cl)cc2)ccc1Cl | -20.7 | 29.5* | 89.4 | 3.5 | 1.0 | -2.0
CC1=CCC(C(=O)O)C(C(=O)Nc2ccc(-c3nc4ccc(C)cc4s3)cc2)C1 (centres undefined) | -4.3 | 1.0 | 99.4 | -4.1 | 33.7* | -7.6
Cc1[nH]c2c(C)cccc2c1CCNC(=O)c1ccc2c(c1[N+](=O)[O-])C(=O)c1ccccc1C2=O | 20.0 | 12.2 | 106.3 | 40.0* | 20.5 | 0.2
COc1cc([N+](=O)[O-])ccc1NC(=O)Cc1ccc(C)cc1 | -0.5 | 3.6 | 98.5 | 2.9 | 6.3 | 19.2
CC(=O)NN1C(=O)/C(=C\c2ccc(Br)o2)SC1=S | 2.7 | -3.7 | 117.6 | 0.2 | 27.3* | 9.9
CCN1C(=O)/C(=C\c2ccc(-c3cccc(C(=O)OC)c3)o2)SC1=Nc1ccc(C(=O)O)cc1 | . | . | . | . | 4.6 | -1.9
N#Cc1c(Nc2ccccc2)c(C=NCCN2CCOCC2)c[nH]c1=O | -0.4 | 3.1 | 100.7 | 3.3 | 29.0* | -8.4
O=C(CS(=O)(=O)c1ccc(Cl)cc1)N1CCN(c2ccccc2)CC1 | . | . | 95.8 | . | . | .
Cc1ccc(C(=O)OCC(=O)Nc2ccc3[nH]c(=O)[nH]c3c2)o1 | 1.3 | 4.8 | 105.0 | -1.9 | 6.2 | .
COCCNC(=O)c1ccc(N2CC3CC(C2)c2cccc(=O)n2C3)c(NC(=O)c2cc(OC)cc(OC)c2)c1 (centres undefined) | 3.5 | -4.2 | 101.3 | 7.2 | 4.0 | -4.6
CCOC(=O)c1ccc(N2CCN(c3ccc(F)cc3)CC2)c(NC(=O)Nc2cccc(OC)c2)c1 | -21.4 | -2.8 | 100.8 | -17.2 | 29.1* | 5.9
CC(Sc1nc(N)cc(=O)[nH]1)C(=O)Nc1ccc(N2CCOCC2)cc1 (centres undefined) | . | . | 96.2 | . | . | .
CCc1noc(C)c1C(=O)N(C)CC(=O)Nc1ccccc1C(F)(F)F | -4.6 | -0.8 | 7.5* | 2.0 | 1.7 | .
CN(CC(=O)NCC1CCCO1)S(=O)(=O)c1ccc2ccccc2c1 (centres undefined) | . | . | 101.4 | . | . | .
Cc1onc(-c2ccccc2)c1C(=O)NC(=S)NNC(=O)c1ccc(O)cc1O | 2.3 | 3.8 | 99.4 | 16.9 | 3.7 | 30.2*
Cc1noc(C)c1COc1ccc(C(=O)OCC(=O)Nc2ccc(S(N)(=O)=O)cc2)cc1 | -0.5 | 5.0 | 99.8 | 5.2 | -0.4 | .
C=CCNC(=O)CSCc1ccc(Br)cc1 | 1.5 | 26.8* | 97.2 | 2.5 | 0.6 | -9.9
COc1ccc(-c2cnnc(N/N=C/c3ccc(O)c(O)c3)n2)cc1 | -1.7 | 7.8 | . | 15.7 | 15.8 | 47.5*
SMILES | PAFAH2 FP inh | PAFAH1B2 FP inh | DSG3 Ab inh | PAFAH1B3 FP inh | pPAFAH inh | M18AAP inhibitor
Cc1cccn2c(=O)nc(SCC(=O)NC3CCCCC3)nc12 | -0.7 | 5.1 | 89.5 | -2.4 | 7.7 | .
CC12CCC3c4ccc(O)cc4CCC3C1CC(O)C2O (centres undefined) | -0.9 | 4.8 | 45.6* | 1.2 | -6.2 | .
COc1ccc(COCC(O)CN2CCN(S(=O)(=O)c3c(F)cccc3F)CC2)cc1OC (centres undefined) | -0.4 | -0.7 | 110.0 | -0.5 | . | .
O=C(OCC(=O)N1CCN(C(=O)COC(=O)c2ccncc2)CC1)c1ccncc1 | -4.2 | -1.7 | 104.0 | -5.3 | 27.3* | -11.9
O=C(COc1ccc(S(=O)(=O)N2CCCC2)cc1)N1CCCC1 | -0.8 | 3.5 | 122.9 | 7.4 | 31.3* | 9.1
O=C(COc1ccc(S(=O)(=O)NC2CCCCC2)cc1)NC1CCCCC1 | -6.3 | 1.4 | . | 7.3 | 9.2 | -2.4
CCC(=O)Nc1nc(C)c(-c2csc(Nc3ccccn3)n2)s1 | 16.6 | 0.3 | 108.6 | 8.7 | 26.2* | 0.1
Cc1nc(NNC(=O)c2ccc(Cl)cc2Cl)cc(-c2ccccc2)n1 | -9.0 | 0.1 | 70.9* | 8.2 | 3.2 | 1.5
CNC(=O)COC(=O)c1cc(-c2ccco2)nc2ccccc12 | 11.6 | 0.8 | 96.3 | 6.6 | 24.8* | 6.2
O=C(COc1ccc([N+](=O)[O-])cc1)Nc1ccc(CN2CCOCC2)cc1 | -5.1 | 2.1 | 100.2 | 0.9 | 1.4 | 4.0
CCN(CC)c1ccc(S(=O)(=O)N2CCOCC2)cc1NC(=O)COC(=O)COc1ccccc1C | 1.3 | -7.8 | ? | -1.4 | 2.7 | 0.9
CC(C)(C)c1ccc(C(=O)NN2C(=O)CSC2=S)cc1 | -10.7 | 24.8* | 97.9 | -1.6 | 7.8 | 21.3
COC(=O)C(NC(=O)c1ccccc1Cl)(Nc1ncc(S(=O)(=O)c2ccc([N+](=O)[O-])cc2)s1)C(F)(F)F (centres undefined) | 2.3 | 25.7* | . | 6.2 | 1.9 | -6.5
C[C@@H]1CN([C@H](C)CO)C(=O)c2cc(C3=CCCCC3)cnc2O[C@@H]1CN(C)Cc1ccccc1C(=O)O | . | . | 106.8 | . | . | .
C=CCN1C(=O)C(=Cc2ccc3c(c2)CCC3)SC1=S | . | . | 102.0 | . | . | .
Cc1cc(Oc2ccc(=O)n(C)n2)nc(=S)[nH]1 | . | . | . | . | 1.3 | 28.4*
CCOc1ccc2nc(NC(=O)CSc3nc(-c4ccccc4)c(C#N)c(=O)[nH]3)sc2c1 | -11.7 | 82.5* | 102.7 | 2.0 | . | 2.3
COc1cccc2c(=O)c3c([nH]c12)OC(C)(C)C3 | -2.3 | 9.2 | 109.6 | 7.5 | 6.8 | .
COc1ccc(S(=O)(=O)Nc2ccc3c(c2)C(=O)N([C@H](C)CO)C[C@H](C)[C@@H](CN(C)S(=O)(=O)c2cccs2)O3)cc1 | 7.5 | 25.5* | 94.3 | 6.6 | 5.0 | .
CN(CC(=O)Nc1ccc(C#N)cc1)Cc1ccc(Cl)cc1 | 7.6 | 31.3* | 102.0 | 15.6 | 1.6 | 1.8
CC(C)CNC(=S)NNC(=O)c1ccc2c(c1)OCO2 | -0.5 | -0.4 | 94.9 | -7.1 | -7.2 | 17.3
O=C(Oc1ccc(N(C(=O)c2ccncc2)S(=O)(=O)c2ccc(Cl)cc2)cc1)c1ccncc1 | -3.6 | 28.9* | 101.1 | 7.7 | 6.8 | 4.6
COc1cc(NC(=O)CSc2nnc3ccccn23)cc(OC)c1OC | . | . | 104.7 | . | . | .
CC(Sc1ccc(Cl)cc1)C(=O)NNC(=O)c1ccccc1O (centres undefined) | 25.2 | 28.1* | 111.5 | 1.8 | 9.6 | 11.2
Cc1cc2c(=O)[nH]c(N)nc2[nH]1 | . | . | 102.7 | . | . | .

Assay outcomes from PubChem.
